# Reference: PMC11006913
# Positions count from the first letter of the chain named.
# Assays:
# Experiment in all cases: PBM; 200 nM protein, PBS
# Settings in all cases: dsDNA, one strand shown
# PAX4 [1] = target: T1, PAX4 (Homo sapiens, UniProt O43316 9-242, R200K)
# T1 sequence: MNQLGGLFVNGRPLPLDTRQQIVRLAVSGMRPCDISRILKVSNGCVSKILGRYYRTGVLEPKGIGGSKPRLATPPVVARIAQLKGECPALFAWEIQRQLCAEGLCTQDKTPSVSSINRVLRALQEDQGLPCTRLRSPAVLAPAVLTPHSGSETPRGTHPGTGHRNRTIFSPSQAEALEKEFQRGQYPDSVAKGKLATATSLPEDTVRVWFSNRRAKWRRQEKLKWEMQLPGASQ
# PAX4 [2] = target: T2, PAX4 (Homo sapiens, UniProt O43316 9-242)
# T2 sequence: T1 sequence with K192R
# NKX2-6 [3] = target: T3, NKX2-6 (Homo sapiens, UniProt A6NCS4 118-204)
# T3 sequence: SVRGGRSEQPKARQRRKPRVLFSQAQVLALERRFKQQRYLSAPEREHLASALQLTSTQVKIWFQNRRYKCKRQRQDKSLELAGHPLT
# PAX4 [4] = target: T4, PAX4 (Homo sapiens, UniProt O43316 9-242, R200Q)
# T4 sequence: T1 sequence with K192Q
# PAX4 [5] = target: T5, PAX4 (Homo sapiens, UniProt O43316 9-242, F177V)
# T5 sequence: T1 sequence with F169V, K192R
# PAX4 [6] = target: T6, PAX4 (Homo sapiens, UniProt O43316 9-242, F177Y)
# T6 sequence: T1 sequence with F169Y, K192R
# NKX2-6 [7] = target: T7, NKX2-6 (Homo sapiens, UniProt A6NCS4 118-204, F151L)
# T7 sequence: T3 sequence with F34L
# PAX4 [8] = target: T8, PAX4 (Homo sapiens, UniProt O43316 9-242, R227W)
# T8 sequence: T1 sequence with K192R, R219W
# MSX2 [9] = target: MSX2 (Homo sapiens, UniProt P35548 130-214, R199I)
# MSX2 [10] = target: MSX2 (Homo sapiens, UniProt P35548 130-214)
# MSX2 [11] = target: MSX2 (Homo sapiens, UniProt P35548 130-214, F161Y)
# HOXA2 [12] = target: HOXA2 (Homo sapiens, UniProt O43364 129-215, R185T)
# HOXA2 [13] = target: HOXA2 (Homo sapiens, UniProt O43364 129-215, R185K)
# HOXA2 [14] = target: HOXA2 (Homo sapiens, UniProt O43364 129-215, Y150S)
# HOXA2 [15] = target: HOXA2 (Homo sapiens, UniProt O43364 129-215)
# PROP1 [16] = target: PROP1 (Homo sapiens, UniProt O75360 56-141)
# PROP1 [17] = target: PROP1 (Homo sapiens, UniProt O75360 56-141, R99H)
# PROP1 [18] = target: PROP1 (Homo sapiens, UniProt O75360 56-141, F88S)
# ALX3 [19] = target: ALX3 (Homo sapiens, UniProt O95076 139-225, N203Q)
# ALX3 [20] = target: ALX3 (Homo sapiens, UniProt O95076 139-225)
# ALX3 [21] = target: ALX3 (Homo sapiens, UniProt O95076 139-225, L168Q)
# ALX3 [22] = target: ALX3 (Homo sapiens, UniProt O95076 139-225, L168V)
# ALX3 [23] = target: ALX3 (Homo sapiens, UniProt O95076 139-225, N203S)
# ALX3 (Homo sapiens, UniProt O95076 139-225, N203S), sequence (O95076 139-225 N203S): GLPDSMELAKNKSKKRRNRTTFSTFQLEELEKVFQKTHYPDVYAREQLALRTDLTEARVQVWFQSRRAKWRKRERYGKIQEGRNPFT
# HOXA2 (Homo sapiens, UniProt O43364 129-215, Y150S), sequence (O43364 129-215 Y150S): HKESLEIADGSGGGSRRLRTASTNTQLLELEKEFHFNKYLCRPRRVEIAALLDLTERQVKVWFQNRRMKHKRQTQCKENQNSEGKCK
# HOXA2 (Homo sapiens, UniProt O43364 129-215), sequence (O43364 129-215): as the sequence (O43364 129-215 Y150S) above, with S22Y counted along it
# HOXA2 (Homo sapiens, UniProt O43364 129-215, R185T), sequence (O43364 129-215 R185T): as the sequence (O43364 129-215 Y150S) above, with S22Y, R57T counted along it
# HOXA2 (Homo sapiens, UniProt O43364 129-215, R185K), sequence (O43364 129-215 R185K): as the sequence (O43364 129-215 Y150S) above, with S22Y, R57K counted along it
# ALX3 (Homo sapiens, UniProt O95076 139-225, L168V), sequence (O95076 139-225 L168V): as the sequence (O95076 139-225 N203S) above, with L30V, S65N counted along it
# ALX3 (Homo sapiens, UniProt O95076 139-225, N203Q), sequence (O95076 139-225 N203Q): as the sequence (O95076 139-225 N203S) above, with S65Q counted along it
# MSX2 (Homo sapiens, UniProt P35548 130-214, F161Y), sequence (P35548 130-214 F161Y): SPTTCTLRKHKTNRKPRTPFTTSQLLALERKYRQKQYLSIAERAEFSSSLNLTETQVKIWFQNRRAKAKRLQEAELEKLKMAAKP
# MSX2 (Homo sapiens, UniProt P35548 130-214, R199I), sequence (P35548 130-214 R199I): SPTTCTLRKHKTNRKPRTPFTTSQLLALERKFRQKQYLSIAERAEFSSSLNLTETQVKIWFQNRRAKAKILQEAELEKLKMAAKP
# PROP1 (Homo sapiens, UniProt O75360 56-141, R99H), sequence (O75360 56-141 R99H): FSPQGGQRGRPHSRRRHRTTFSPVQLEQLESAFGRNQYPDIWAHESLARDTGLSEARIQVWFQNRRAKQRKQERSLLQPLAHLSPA
# MSX2 (Homo sapiens, UniProt P35548 130-214), sequence (P35548 130-214): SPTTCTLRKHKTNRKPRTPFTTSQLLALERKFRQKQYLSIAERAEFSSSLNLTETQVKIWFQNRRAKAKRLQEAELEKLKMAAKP
# PROP1 (Homo sapiens, UniProt O75360 56-141), sequence (O75360 56-141): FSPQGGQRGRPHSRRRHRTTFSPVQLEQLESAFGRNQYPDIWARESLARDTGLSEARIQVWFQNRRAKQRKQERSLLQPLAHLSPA
# ALX3 (Homo sapiens, UniProt O95076 139-225), sequence (O95076 139-225): as the sequence (O95076 139-225 N203S) above, with S65N counted along it
# PROP1 (Homo sapiens, UniProt O75360 56-141, F88S), sequence (O75360 56-141 F88S): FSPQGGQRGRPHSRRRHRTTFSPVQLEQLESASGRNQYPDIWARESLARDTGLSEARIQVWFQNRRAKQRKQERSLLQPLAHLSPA
# ALX3 (Homo sapiens, UniProt O95076 139-225, L168Q), sequence (O95076 139-225 L168Q): as the sequence (O95076 139-225 N203S) above, with L30Q, S65N counted along it
sequence,measurement,setting,value
CGTCCCCC,binding signal,PAX4 [1],"9.1 upbm affinity estimate (log intensity, higher = more binding, comparable within an allelic series)"
same,binding signal,PAX4 [2],"9.14 upbm affinity estimate (log intensity, higher = more binding, comparable within an allelic series)"
same,binding signal,NKX2-6 [3],"9.4 upbm affinity estimate (log intensity, higher = more binding, comparable within an allelic series)"
same,binding signal,PAX4 [4],"9.11 upbm affinity estimate (log intensity, higher = more binding, comparable within an allelic series)"
same,binding signal,PAX4 [5],"9.08 upbm affinity estimate (log intensity, higher = more binding, comparable within an allelic series)"
same,binding signal,PAX4 [6],"9.19 upbm affinity estimate (log intensity, higher = more binding, comparable within an allelic series)"
same,binding signal,NKX2-6 [7],"9.03 upbm affinity estimate (log intensity, higher = more binding, comparable within an allelic series)"
same,binding signal,PAX4 [8],"9.21 upbm affinity estimate (log intensity, higher = more binding, comparable within an allelic series)"
CCGGGGGA,binding signal,PAX4 [1],"9.19 upbm affinity estimate (log intensity, higher = more binding, comparable within an allelic series)"
same,binding signal,PAX4 [2],"9.35 upbm affinity estimate (log intensity, higher = more binding, comparable within an allelic series)"
same,binding signal,MSX2 [9],"9.52 upbm affinity estimate (log intensity, higher = more binding, comparable within an allelic series)"
same,binding signal,PAX4 [4],"9.16 upbm affinity estimate (log intensity, higher = more binding, comparable within an allelic series)"
same,binding signal,PAX4 [5],"9.14 upbm affinity estimate (log intensity, higher = more binding, comparable within an allelic series)"
same,binding signal,MSX2 [10],"9.61 upbm affinity estimate (log intensity, higher = more binding, comparable within an allelic series)"
same,binding signal,PAX4 [6],"9.09 upbm affinity estimate (log intensity, higher = more binding, comparable within an allelic series)"
same,binding signal,MSX2 [11],"9.5 upbm affinity estimate (log intensity, higher = more binding, comparable within an allelic series)"
same,binding signal,PAX4 [8],"9.22 upbm affinity estimate (log intensity, higher = more binding, comparable within an allelic series)"
CGACAGCG,binding signal,PAX4 [1],"9.45 upbm affinity estimate (log intensity, higher = more binding, comparable within an allelic series)"
same,binding signal,PAX4 [2],"9.39 upbm affinity estimate (log intensity, higher = more binding, comparable within an allelic series)"
same,binding signal,NKX2-6 [3],"9.49 upbm affinity estimate (log intensity, higher = more binding, comparable within an allelic series)"
same,binding signal,PAX4 [4],"9.48 upbm affinity estimate (log intensity, higher = more binding, comparable within an allelic series)"
same,binding signal,PAX4 [5],"9.36 upbm affinity estimate (log intensity, higher = more binding, comparable within an allelic series)"
same,binding signal,PAX4 [6],"9.33 upbm affinity estimate (log intensity, higher = more binding, comparable within an allelic series)"
same,binding signal,NKX2-6 [7],"9.32 upbm affinity estimate (log intensity, higher = more binding, comparable within an allelic series)"
same,binding signal,PAX4 [8],"9.44 upbm affinity estimate (log intensity, higher = more binding, comparable within an allelic series)"
CGGGGCGC,binding signal,PAX4 [1],"9.09 upbm affinity estimate (log intensity, higher = more binding, comparable within an allelic series)"
same,binding signal,PAX4 [2],"9 upbm affinity estimate (log intensity, higher = more binding, comparable within an allelic series)"
same,binding signal,HOXA2 [12],"7.19 upbm affinity estimate (log intensity, higher = more binding, comparable within an allelic series)"
same,binding signal,PAX4 [4],"8.96 upbm affinity estimate (log intensity, higher = more binding, comparable within an allelic series)"
same,binding signal,HOXA2 [13],"9.85 upbm affinity estimate (log intensity, higher = more binding, comparable within an allelic series)"
same,binding signal,PAX4 [5],"8.91 upbm affinity estimate (log intensity, higher = more binding, comparable within an allelic series)"
same,binding signal,PAX4 [6],"9.04 upbm affinity estimate (log intensity, higher = more binding, comparable within an allelic series)"
same,binding signal,PAX4 [8],"9.06 upbm affinity estimate (log intensity, higher = more binding, comparable within an allelic series)"
same,binding signal,HOXA2 [14],"10.3 upbm affinity estimate (log intensity, higher = more binding, comparable within an allelic series)"
same,binding signal,HOXA2 [15],"7.21 upbm affinity estimate (log intensity, higher = more binding, comparable within an allelic series)"
AAGGGGGC,binding signal,PAX4 [1],"9.31 upbm affinity estimate (log intensity, higher = more binding, comparable within an allelic series)"
same,binding signal,PAX4 [2],"9.38 upbm affinity estimate (log intensity, higher = more binding, comparable within an allelic series)"
same,binding signal,PAX4 [4],"9.38 upbm affinity estimate (log intensity, higher = more binding, comparable within an allelic series)"
same,binding signal,PAX4 [5],"9.25 upbm affinity estimate (log intensity, higher = more binding, comparable within an allelic series)"
same,binding signal,PAX4 [6],"9.22 upbm affinity estimate (log intensity, higher = more binding, comparable within an allelic series)"
same,binding signal,PROP1 [16],"6.71 upbm affinity estimate (log intensity, higher = more binding, comparable within an allelic series)"
same,binding signal,PROP1 [17],"6.71 upbm affinity estimate (log intensity, higher = more binding, comparable within an allelic series)"
same,binding signal,PROP1 [18],"6.36 upbm affinity estimate (log intensity, higher = more binding, comparable within an allelic series)"
same,binding signal,PAX4 [8],"9.29 upbm affinity estimate (log intensity, higher = more binding, comparable within an allelic series)"
GAGCAGGC,binding signal,PAX4 [1],"9.17 upbm affinity estimate (log intensity, higher = more binding, comparable within an allelic series)"
same,binding signal,PAX4 [2],"9.18 upbm affinity estimate (log intensity, higher = more binding, comparable within an allelic series)"
same,binding signal,HOXA2 [12],"7.17 upbm affinity estimate (log intensity, higher = more binding, comparable within an allelic series)"
same,binding signal,PAX4 [4],"9.24 upbm affinity estimate (log intensity, higher = more binding, comparable within an allelic series)"
same,binding signal,HOXA2 [13],"10.1 upbm affinity estimate (log intensity, higher = more binding, comparable within an allelic series)"
same,binding signal,PAX4 [5],"9.28 upbm affinity estimate (log intensity, higher = more binding, comparable within an allelic series)"
same,binding signal,PAX4 [6],"9.26 upbm affinity estimate (log intensity, higher = more binding, comparable within an allelic series)"
same,binding signal,PAX4 [8],"9.32 upbm affinity estimate (log intensity, higher = more binding, comparable within an allelic series)"
same,binding signal,HOXA2 [14],"10.5 upbm affinity estimate (log intensity, higher = more binding, comparable within an allelic series)"
same,binding signal,HOXA2 [15],"7.04 upbm affinity estimate (log intensity, higher = more binding, comparable within an allelic series)"
ATTTAAAA,binding signal,PAX4 [1],"10.7 upbm affinity estimate (log intensity, higher = more binding, comparable within an allelic series)"
same,binding signal,PAX4 [2],"11 upbm affinity estimate (log intensity, higher = more binding, comparable within an allelic series)"
same,binding signal,PAX4 [4],"10.8 upbm affinity estimate (log intensity, higher = more binding, comparable within an allelic series)"
same,binding signal,PAX4 [5],"10.3 upbm affinity estimate (log intensity, higher = more binding, comparable within an allelic series)"
GAAGGACC,binding signal,PAX4 [1],"9.27 upbm affinity estimate (log intensity, higher = more binding, comparable within an allelic series)"
same,binding signal,PAX4 [2],"9.3 upbm affinity estimate (log intensity, higher = more binding, comparable within an allelic series)"
same,binding signal,ALX3 [19],"7.9 upbm affinity estimate (log intensity, higher = more binding, comparable within an allelic series)"
same,binding signal,PAX4 [4],"9.41 upbm affinity estimate (log intensity, higher = more binding, comparable within an allelic series)"
same,binding signal,PAX4 [5],"9.34 upbm affinity estimate (log intensity, higher = more binding, comparable within an allelic series)"
same,binding signal,ALX3 [20],"7.9 upbm affinity estimate (log intensity, higher = more binding, comparable within an allelic series)"
same,binding signal,PAX4 [6],"9.33 upbm affinity estimate (log intensity, higher = more binding, comparable within an allelic series)"
same,binding signal,ALX3 [21],"7.8 upbm affinity estimate (log intensity, higher = more binding, comparable within an allelic series)"
same,binding signal,ALX3 [22],"7.85 upbm affinity estimate (log intensity, higher = more binding, comparable within an allelic series)"
same,binding signal,PAX4 [8],"9.46 upbm affinity estimate (log intensity, higher = more binding, comparable within an allelic series)"
same,binding signal,ALX3 [23],"7.83 upbm affinity estimate (log intensity, higher = more binding, comparable within an allelic series)"
